Screening data as filed in PubChem BioAssay.
Pf growth 96h: inhibits malaria parasite growth, 96 h. P. falciparum luciferase reporter growth, 96 h. Potency, µM (titrated, usually from 28.7 µM), usual class: inhibitors. hit rate 6.9% among 320,000
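Luminescence readout: decreased luciferase signal marks inhibited growth of reporter-expressing P. falciparum in infected red cells (2% hematocrit, 0.05% parasitemia final), exposed to compound two generations (96 h, 37 C, 5% CO2).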
SARS PLP yeast: inhibitors of SARS-CoV papain-like protease in yeast; S. cerevisiae expressing SARS-CoV PLpro, growth rescue; Potency, µM (series often up to 32.9 µM), most hits filed as activators; hit rate 0.19% among 330,000; AID 485353; calls by dose curve; also: nearly all actives have a fitted effect of over 55% in size
AMA1-RON2 inh: inhibitors of Plasmodium falciparum AMA1-RON2 interaction. Potency, µM (top dose mostly 58.2 µM), usual class: inhibitors. AID 720542. hit rate 0.2% among 360,000. AlphaScreen AMA1-biotinylated RON2 peptide binding; also: nearly all actives have a fitted effect of over 45% in size
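AMA1 (3D7) with his tag at 25 nM final met compounds first, then biotinylated RON2 peptide at 25 nM; detection used donor plus acceptor beads, 10 µg/mL apiece, read by AlphaScreen after 30 min at room temperature.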
Pf growth 48h: P. falciparum growth inhibition at 48 hours (one generation); P. falciparum luciferase growth in erythrocytes, 48 h; Potency, µM (doses to about 28.7 µM), hits mostly inhibitors; hit rate 5.9% among 310,000; AID 504832
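Firefly luciferase activity from engineered P. falciparum reports growth; inhibitors lower the luminescent signal. Cultures contained 2% hematocrit erythrocytes at 0.1% final parasitemia.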
CHX counter: affects cycloheximide protein synthesis inhibition readout, counter-screen. hit rate 12% among 300,000. cell reporter, cycloheximide protein synthesis inhibition counterscreen. max response, %; in the data active = max response mostly above about 13%, no sharp cut-off; inactive = mostly below about 14%; also: read at 38.3 µM for the half of the compounds with a filed dose
Shiga inhibitor: Shiga toxin inhibition; Vero cells, Shiga toxin protein synthesis inhibition reporter; inhibition, % at 38.7 µM; hit rate 9.2% among 290,000; in the data active = inhibition mostly above about 28%, no sharp cut-off; inactive = mostly below about 43%
A number is an active result; n = inactive; u = inconclusive; x = not tested or not shown; [ ] = remark or other dose. Rows were chosen to be rich in hits. Some 19% of all compounds tested hit in one or more screens of this group. Unless noted, calls follow the shape of the dose curve; as a rule, active = well fitted curve in the direction sought with a large enough effect; inconclusive = small, poorly fitted or top-dose-only effect, or another doubt; inactive = no such curve, though single readings can be large; an effect the other way counts as inactive or inconclusive.

SMILES | Pf growth 96h | SARS PLP yeast | AMA1-RON2 inh | Pf growth 48h | CHX counter | Shiga inhibitor
Cc1cc(NC(=O)CN2CCc3ccccc3C2)nc2c1c(=O)oc1ccccc12 | u | n | n | 10µM | n | n
O=C(NC(=S)N1CCCc2ccccc21)c1ccc(Br)cc1 | u | n | n | n | 21.8 | n
C/C(=N\NC(=O)C1CC1)c1ccc(C(C)(C)C)cc1 | n | n | n | u | n | n
O=C1C(C2=C(O)c3ccccc3C2=O)=Nc2ccccc21 | n | n | n | n | 25.0 | 65.5
COc1cc(/C=N/n2cnnc2)ccc1OCCOc1ccccc1 | n | n | n | n | n | n
CCOC(=O)c1c(/N=C/C2=C(O)CCCC2=O)sc(C)c1C | n | n | n | n | n | n
Cc1noc(C)c1S(=O)(=O)Nc1ccc(C(=O)N2CCc3ccccc3C2)cc1 | u | n | n | n | n | n
CC1CCCCN1C(=O)COC(=O)c1ccc(=O)n(Cc2ccccc2)n1 (stereo not drawn) | n | n | n | n | x | x
CN(CC(=O)Nc1ccc(F)c(F)c1F)c1cnccn1 | u | n | x | 13µM | n | n
Cc1cccc(NC(=O)CSc2ccc(-c3ccccn3)nn2)c1C | u | n | n | n | n | n
COCCSc1nc2sc3c(c2c(=O)n1-c1ccccc1)CCN(C)C3 | u | n | n | x | n | n
CCOc1ccc(N2CC(C(=O)Nc3nnc(CC)s3)CC2=O)cc1 (stereo not drawn) | n | n | n | u | n | n
COc1ccc(C(C(=O)NC2CCCCC2)N(C(=O)CCl)c2ccc(OC)cc2)cc1 (stereo not drawn) | 9.28µM | n | n | n | n | n
CCN(CC)C(=O)Cn1cc(S(=O)(=O)CC(=O)NCc2ccccc2)c2ccccc21 | n | n | n | n | n | n
O=C(CCC(=O)N(CC(=O)NC1CCCCC1)c1ccc2c(c1)OCCO2)Nc1ccccn1 | n | n | x | n | 21 | n
Clc1ccc2[nH]c3c(NCCCN4CCOCC4)ncnc3c2c1 | n | n | n | 0.415µM | n | n
CCO[C@H]1OC(C(=O)O)=C[C@@H](c2ccc(C(F)(F)F)cc2)[C@@H]1CCCO | n | n | n | n | n | n
CCCn1c(N)c(C(=O)CSc2nc(C)cs2)c(=O)n(C)c1=O | 9.3µM | n | n | n | 23 | n
OCC1OC(n2cnc3c(SCc4ccccc4)nc(F)nc32)C(O)C1O (stereo not drawn) | x | x | n | x | x | x
O=C(/C=C/c1ccc(OCCCF)cc1)NCc1cccc(Cl)c1 | u | n | n | u | n | n
O=[N+]([O-])c1ccc(CN2CCN(c3ccccc3)CC2)o1 | n | n | n | n | n | x
COc1cc(Cl)ccc1OCc1cc(C(=O)N(C)C2CC(C)(C)NC(C)(C)C2)no1 | n | n | n | n | n | n
CN(C)CCCN(C(=O)CCSc1ccccc1)c1nc2cc3c(cc2s1)OCO3 | n | n | n | u | n | n
Cc1ccc([N+](=O)[O-])c2cccnc12 | n | n | n | n | n | n
O/N=C/c1ccc2ccccc2c1 | n | n | n | n | 21 | n
SMILES | Pf growth 96h | SARS PLP yeast | AMA1-RON2 inh | Pf growth 48h | CHX counter | Shiga inhibitor
Clc1c(-c2ccccc2)nc2ccccn12 | n | n | n | n | 20.6 | n
Cc1ccc(C(=O)NCC(=O)NC23CC4CC(CC(C4)C2)C3)cc1 | n | n | n | n | 37 | 69
O=C(Nc1ccc2c(c1)OCCO2)C1CCN(C(=O)c2ccc(Cl)cc2)CC1 | n | n | n | n | 29.8 | 48.1
Cn1c(SCC(=O)Nc2ccccc2O)nnc1-c1ccco1 | n | n | n | n | n | n
COc1cccc2[nH]c3c(N4CCC(C)CC4)ncnc3c12 | u | n | n | 9.3µM | n | n
Cc1sc2ncnc(N3CCC(C(=O)Nc4nnc(CC(C)C)s4)CC3)c2c1C | n | n | n | u | x | x
CC(C)(C)OC(=O)CN1C(=O)S/C(=C\c2ccc(-c3cccc(C(=O)O)c3)o2)C1=O | n | n | x | n | 27.2 | 118.2
O=C(CSc1ncc(-c2ccccc2)[nH]1)Nc1ccccc1 | x | n | n | n | n | n
CCn1c(SCCOc2ccc(Cl)cc2)nnc1-c1cccs1 | 9.28µM | n | n | u | n | n
Cc1ccccc1C(=O)Nc1ccc(C(=O)N/N=C/c2ccc(O)cc2)cc1 | n | n | n | n | n | n
O=C(CSc1nnc(CCCN2C(=O)c3cccc4cccc(c34)C2=O)n1-c1ccccc1)NCCCO | n | n | n | u | n | n
CCOC(=O)c1sc(NC(=O)CSc2nnnn2-c2ccc(C)cc2)c(C(=O)OCC)c1C | 5.2µM | n | n | u | n | n
CN[C@@H]1[C@H](O[C@H]2[C@H](O[C@H]3[C@H](O)[C@@H](O)[C@H](N=C(N)N)[C@@H](O)[C@@H]3N=C(N)N)O[C@@H](C)[C@]2(O)C=O)O[C@@H](CO)[C@H](O)[C@H]1O | n | x | x | n | n | n
Cc1nc(NC(=O)CSC2=NCCS2)sc1C(=O)N(C)C | u | n | n | u | n | n
CS(=O)(=O)N1CCC(C(=O)NCc2ccc(Cl)cc2)CC1 | n | n | n | 2.3µM | n | n
O=C(COC(=O)/C=C/c1ccc([N+](=O)[O-])cc1)NNC(=O)c1ccccc1 | x | n | n | x | x | x
CC(C)C[C@@H](COCc1ccc(C(F)(F)F)cc1)N1CCN(C(=O)c2ccc(C(F)(F)F)cc2)CCC1=O | x | x | n | x | x | x
Cc1nc(/N=C\N(C)C)sc1C(=O)Nc1ccccc1 | n | n | n | n | n | 51
Cn1ncc2c(Nc3cccc(Cl)c3)nc(Nc3cccc(Cl)c3)nc21 | 2.9µM | n | n | 1.7µM | n | n
Cc1ccc2ncnc(NCCCN3CCOCC3)c2c1 | u | n | n | u | n | n
CC1CC(C)CN(CCC(=O)Nc2ccc(Br)cc2)C1 (stereo not drawn) | 7.4µM | n | n | n | n | x
C#Cc1cccc(NC(=O)c2ccc3c(c2)C(=O)N(Cc2cccnc2)C3=O)c1 | n | n | n | n | 38.8 | n
COc1ccc(C(=O)OCC(=O)c2ccc3c(c2)NC(=O)CO3)cc1S(=O)(=O)N1CCOCC1 | x | n | n | x | x | x
CCSc1nnc(NS(=O)(=O)c2ccc(C)cc2)s1 | n | n | n | n | n | n
N#Cc1ccc(-c2cccnc2)nc1SCC(=O)Nc1sc2c(c1C#N)CCC2 | 1.47µM | n | n | u | n | n
Cc1onc(-c2ccccc2Cl)c1C(=O)NC(=S)Nc1ccc(C(C)(C)C)cc1 | 6.57µM | n | n | u | n | n
